Measurements as given in the supplement of paper PMC3334620.
In all, about 33,000 sequences were measured (“E-score (-0.5 to 0.5)”: median about -0.053, highest 2% from about 0.37 on). Shown is part of a subset that was picked to be rich in the highest values.

The sequences below were run against Hap1 (UniProt P0CE41) (assay: PBM E-score (8-mer binding enrichment) (E-score (-0.5 to 0.5)); higher = stronger / more preferred TF binding). Conditions: protein concentration: 200 nM; construct: GST-DNA-binding domain.
Sequence of UniProt P0CE41 (P0CE41 whole entry, the tested form may be a part): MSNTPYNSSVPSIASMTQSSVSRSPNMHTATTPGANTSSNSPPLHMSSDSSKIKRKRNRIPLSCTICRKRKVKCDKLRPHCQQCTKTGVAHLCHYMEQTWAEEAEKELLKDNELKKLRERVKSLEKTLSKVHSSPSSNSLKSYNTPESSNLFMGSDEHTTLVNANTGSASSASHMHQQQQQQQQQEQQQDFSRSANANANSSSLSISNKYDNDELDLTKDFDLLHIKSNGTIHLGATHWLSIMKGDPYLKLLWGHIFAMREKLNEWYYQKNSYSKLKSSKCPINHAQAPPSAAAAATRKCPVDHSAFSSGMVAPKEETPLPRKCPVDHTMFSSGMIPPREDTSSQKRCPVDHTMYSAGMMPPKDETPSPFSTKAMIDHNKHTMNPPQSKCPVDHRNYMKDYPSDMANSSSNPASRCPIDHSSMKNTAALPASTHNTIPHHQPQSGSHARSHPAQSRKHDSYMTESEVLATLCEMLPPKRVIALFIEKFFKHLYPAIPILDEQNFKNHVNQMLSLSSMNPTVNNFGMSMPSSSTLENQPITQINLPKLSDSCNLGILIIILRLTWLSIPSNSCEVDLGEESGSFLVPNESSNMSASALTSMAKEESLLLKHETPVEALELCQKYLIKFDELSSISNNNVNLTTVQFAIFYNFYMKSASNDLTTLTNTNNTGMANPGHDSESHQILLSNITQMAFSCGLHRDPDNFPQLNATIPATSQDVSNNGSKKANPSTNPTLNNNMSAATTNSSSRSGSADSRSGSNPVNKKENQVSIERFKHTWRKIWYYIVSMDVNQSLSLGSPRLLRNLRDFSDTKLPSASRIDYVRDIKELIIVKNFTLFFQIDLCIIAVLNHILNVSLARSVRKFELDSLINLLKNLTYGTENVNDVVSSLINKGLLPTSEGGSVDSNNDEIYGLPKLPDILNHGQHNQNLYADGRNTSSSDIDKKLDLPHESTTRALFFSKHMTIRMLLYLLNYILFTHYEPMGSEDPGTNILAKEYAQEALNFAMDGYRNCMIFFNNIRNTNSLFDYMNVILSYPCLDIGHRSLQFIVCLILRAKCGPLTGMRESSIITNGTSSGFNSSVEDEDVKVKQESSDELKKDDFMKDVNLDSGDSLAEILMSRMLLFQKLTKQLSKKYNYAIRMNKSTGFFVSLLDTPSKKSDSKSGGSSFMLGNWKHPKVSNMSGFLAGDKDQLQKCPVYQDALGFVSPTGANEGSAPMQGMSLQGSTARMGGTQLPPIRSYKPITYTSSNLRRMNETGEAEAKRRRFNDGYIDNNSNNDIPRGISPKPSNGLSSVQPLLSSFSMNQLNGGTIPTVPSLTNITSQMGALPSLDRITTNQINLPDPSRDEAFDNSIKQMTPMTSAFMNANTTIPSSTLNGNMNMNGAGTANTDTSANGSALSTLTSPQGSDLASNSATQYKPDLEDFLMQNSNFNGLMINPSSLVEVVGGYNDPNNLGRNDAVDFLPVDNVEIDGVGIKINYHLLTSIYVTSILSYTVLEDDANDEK
Description: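 Universal 'all 10-mer' protein binding microarrays (Agilent AMADID 015681) probed with GST-tagged S. cerevisiae TFs (full-length or DBD) made by in vitro transcription/translation (PURExpress), about 100-200 nM. Bound TF was detected with fluorescent anti-GST. Each ungapped 8-mer (which stands for itself and its reverse complement) is scored by the PBM enrichment score (E-score), a modified Wilcoxon-Mann-Whitney statistic from -0.5 to +0.5, computed with the Universal PBM Analysis Suite. Scale: above 0.35 generally sequence-specific binding.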
In the case of CGGATAAG, the “PBM E-score” value is reported as 0.31.
For ACCGGCGA, the “PBM E-score” value was 0.39.
With AGCCCGAA the “PBM E-score” value was 0.3.
For AACGGACT, the “PBM E-score” value was 0.337.
For AGGCCACC, the “PBM E-score” value was -0.0824.
In the case of CCGGCGGA, the “PBM E-score” value is reported as 0.421.
GATCCGAA was tested, and the “PBM E-score” value was 0.379.
For GTGCCGTA, the “PBM E-score” value was 0.1.
In the case of ACGCCCAA, the “PBM E-score” value is reported as -0.133.
In the case of GCCCGGGC, the “PBM E-score” value is reported as 0.434.
With CGGGTATA the “PBM E-score” value was 0.435.
CGGCCGTA was tested, and the “PBM E-score” value was 0.417.
AGGGCTGG was tested, and the “PBM E-score” value was -0.101.
In the case of CCGGGCCG, the “PBM E-score” value is reported as 0.425.
With TGGACTAA the “PBM E-score” value was -0.117.
GATCCGCC was tested, and the “PBM E-score” value was 0.29.
In the case of TGCCGAAA, the “PBM E-score” value is reported as 0.303.
For CGGGGACG, the “PBM E-score” value was 0.163.
CGGCCCGA was tested, and the “PBM E-score” value was 0.398.
With AAGACCGA the “PBM E-score” value was 0.413.
With CCGCCGGA the “PBM E-score” value was 0.402.
In the case of CGGATTTC, the “PBM E-score” value is reported as 0.426.
With CCAATGCA the “PBM E-score” value was -0.186.
With CGCGAGGA the “PBM E-score” value was 0.0251.
ACGGACGG was tested, and the “PBM E-score” value was 0.244.
In the case of GTCCCCGA, the “PBM E-score” value is reported as 0.269.
For AGCCCCCG, the “PBM E-score” value was 0.185.
In the case of AATTCCGT, the “PBM E-score” value is reported as 0.414.
GTGTGTGA was tested, and the “PBM E-score” value was -0.201.
With TCGTTCAA the “PBM E-score” value was -0.246.
GGGCTACA was tested, and the “PBM E-score” value was -0.0843.
ACCAAACT was tested, and the “PBM E-score” value was -0.13.
For CGATTTAC, the “PBM E-score” value was 0.149.
With GGATCGAC the “PBM E-score” value was 0.17.
For AATCCAGT, the “PBM E-score” value was 0.219.
In the case of ATCCGGGG, the “PBM E-score” value is reported as 0.399.
In the case of CCGAAAGC, the “PBM E-score” value is reported as 0.369.
With CTCCGCTA the “PBM E-score” value was 0.336.
With GAGCGATC the “PBM E-score” value was 0.0915.
In the case of CCGGGCTC, the “PBM E-score” value is reported as 0.243.
GCCAGACC was tested, and the “PBM E-score” value was 0.0912.
With GCGGTCGA the “PBM E-score” value was 0.163.
For AATGGGGC, the “PBM E-score” value was -0.188.
With AGGCAATA the “PBM E-score” value was -0.181.
For CGACGTAG, the “PBM E-score” value was -0.0488.
In the case of CCGGATAC, the “PBM E-score” value is reported as 0.323.
For AACCGGGG, the “PBM E-score” value was 0.301.
For AGTTCCGA, the “PBM E-score” value was 0.395.
In the case of CCCGGGAA, the “PBM E-score” value is reported as 0.339.
In the case of TGCGGACA, the “PBM E-score” value is reported as 0.22.
With GAGCGGAA the “PBM E-score” value was 0.248.
In the case of CTTCGAGA, the “PBM E-score” value is reported as -0.234.
CGGCTGAC was tested, and the “PBM E-score” value was 0.192.
With CGGAACTC the “PBM E-score” value was 0.309.
In the case of GGACGGAC, the “PBM E-score” value is reported as 0.358.
ACATCGGA was tested, and the “PBM E-score” value was 0.265.
ATTATCCC was tested, and the “PBM E-score” value was 0.0666.
AAATCCCA was tested, and the “PBM E-score” value was -0.0185.
For AGAGGAAT, the “PBM E-score” value was -0.205.
With CGAAAAAC the “PBM E-score” value was 0.169.
With ACGGAGAA the “PBM E-score” value was 0.27.
In the case of GGCCGCGA, the “PBM E-score” value is reported as 0.0621.
With AGGCGGAA the “PBM E-score” value was 0.0183.
For ATTATCGC, the “PBM E-score” value was 0.132.
In the case of TCACGCGA, the “PBM E-score” value is reported as -0.0375.
In the case of AAACGGGA, the “PBM E-score” value is reported as 0.217.
For CGATATCG, the “PBM E-score” value was 0.388.
CATATGGG was tested, and the “PBM E-score” value was 0.0423.
With GCTCCGCA the “PBM E-score” value was 0.164.
ATGTCCGA was tested, and the “PBM E-score” value was 0.463.
In the case of CGGCTATA, the “PBM E-score” value is reported as 0.383.
AATCCGGC was tested, and the “PBM E-score” value was 0.37.
In the case of ACCTCGGA, the “PBM E-score” value is reported as 0.384.
TATATTGA was tested, and the “PBM E-score” value was 0.0255.
With AGTAAAGC the “PBM E-score” value was -0.00459.
GCGGCGGA was tested, and the “PBM E-score” value was 0.382.
With CTGTCCGC the “PBM E-score” value was 0.113.
For ACGCCTCC, the “PBM E-score” value was 0.00213.
With ATTCGGGA the “PBM E-score” value was 0.197.
For AATGTCCG, the “PBM E-score” value was 0.443.
In the case of ATGGTCAA, the “PBM E-score” value is reported as -0.23.
In the case of GGGGCATA, the “PBM E-score” value is reported as 0.0612.
In the case of AACCGAAT, the “PBM E-score” value is reported as 0.301.
For ATACCGAT, the “PBM E-score” value was 0.288.
For GGCATCGA, the “PBM E-score” value was -0.206.
With CGGAAGTC the “PBM E-score” value was 0.305.
ATGATTCC was tested, and the “PBM E-score” value was 0.0894.
With CCGGGACG the “PBM E-score” value was 0.199.
In the case of CACACCGG, the “PBM E-score” value is reported as 0.288.
For TACTTAGA, the “PBM E-score” value was -0.362.
For CCCCGAGC, the “PBM E-score” value was 0.351.
CTCCGGGC was tested, and the “PBM E-score” value was 0.341.
With CACCGAAA the “PBM E-score” value was 0.261.
GCAGGCTA was tested, and the “PBM E-score” value was -0.169.
For AAGCGTAC, the “PBM E-score” value was -0.292.
With AGCTTTTG the “PBM E-score” value was -0.167.
For CGCCGGAC, the “PBM E-score” value was 0.409.
AGCGGACG was tested, and the “PBM E-score” value was 0.297.
With GCGGAAAC the “PBM E-score” value was 0.24.
With ATAACGCA the “PBM E-score” value was 0.0362.
In the case of GCGGTGTA, the “PBM E-score” value is reported as -0.063.
In the case of CTAGAGGA, the “PBM E-score” value is reported as -0.241.
With ACCATAGT the “PBM E-score” value was -0.0861.
In the case of TAGACACA, the “PBM E-score” value is reported as -0.156.
In the case of CCGCAACG, the “PBM E-score” value is reported as 0.216.
With GCGGACGA the “PBM E-score” value was 0.366.
In the case of CGTCCGTA, the “PBM E-score” value is reported as 0.309.
In the case of GGGTTATA, the “PBM E-score” value is reported as 0.0789.
For ACGCCAAA, the “PBM E-score” value was -0.08.
With AAGGCAAA the “PBM E-score” value was -0.28.
In the case of AGGGCCCG, the “PBM E-score” value is reported as 0.106.
With GGGGTTAA the “PBM E-score” value was 0.386.
GGAATCAC was tested, and the “PBM E-score” value was 0.196.
CCGGACTA was tested, and the “PBM E-score” value was 0.404.
With CCCGGCAG the “PBM E-score” value was 0.21.
In the case of CCCCGTAC, the “PBM E-score” value is reported as 0.0387.
ACCTCCGG was tested, and the “PBM E-score” value was 0.454.
In the case of AACGGAAA, the “PBM E-score” value is reported as 0.385.
In the case of ACCCCCGC, the “PBM E-score” value is reported as 0.217.
For CGGACGAA, the “PBM E-score” value was 0.431.
With GCAACCCC the “PBM E-score” value was 0.0182.
With AACAAAGG the “PBM E-score” value was 0.0332.
GCGACCGA was tested, and the “PBM E-score” value was 0.253.
CCCCGAAC was tested, and the “PBM E-score” value was 0.291.
ATCACCGA was tested, and the “PBM E-score” value was 0.417.
For GATGGTGC, the “PBM E-score” value was -0.29.
GCCGGAAC was tested, and the “PBM E-score” value was 0.371.
With CATATCGA the “PBM E-score” value was 0.0363.
For CCGAAAGA, the “PBM E-score” value was 0.319.
With CAGCTACA the “PBM E-score” value was -0.156.
ATAACGGA was tested, and the “PBM E-score” value was 0.414.
For GTCCTTCA, the “PBM E-score” value was -0.162.
With CAGGAAGC the “PBM E-score” value was -0.0892.
With CCGGCAAC the “PBM E-score” value was 0.373.
With CCTATGCG the “PBM E-score” value was 0.00275.
With ATATTTCC the “PBM E-score” value was 0.427.
CTGCCGGA was tested, and the “PBM E-score” value was 0.286.
In the case of CGGGCCGC, the “PBM E-score” value is reported as 0.263.
For GGAGAGAC, the “PBM E-score” value was 0.101.
GGGTTTTA was tested, and the “PBM E-score” value was 0.288.
For AAACACCT, the “PBM E-score” value was -0.0632.
For ATTTCCGC, the “PBM E-score” value was 0.399.
In the case of AGTCAGAT, the “PBM E-score” value is reported as -0.212.
With CGCCCGAC the “PBM E-score” value was 0.366.
In the case of GCGGCCGA, the “PBM E-score” value is reported as 0.335.
CCGCCGCC was tested, and the “PBM E-score” value was 0.193.
In the case of AGCCCGGG, the “PBM E-score” value is reported as 0.36.
For GCCGACCC, the “PBM E-score” value was 0.139.
For GTCTCGGA, the “PBM E-score” value was 0.358.
In the case of CTGGCGGA, the “PBM E-score” value is reported as -0.0445.
With AGCTCCAA the “PBM E-score” value was -0.276.
TATCCTGA was tested, and the “PBM E-score” value was -0.0806.
CAGTGCCC was tested, and the “PBM E-score” value was 0.00772.
GTCCGAAA was tested, and the “PBM E-score” value was 0.421.
In the case of GTACTTCA, the “PBM E-score” value is reported as 0.032.
AGCGGACT was tested, and the “PBM E-score” value was 0.287.
With GTCCTAGA the “PBM E-score” value was -0.246.
For CAACAGAA, the “PBM E-score” value was -0.227.
For CCTGCCGA, the “PBM E-score” value was 0.156.
With GATCGGGA the “PBM E-score” value was 0.136.
For GTCCACAC, the “PBM E-score” value was 0.0984.
In the case of TATCCAGA, the “PBM E-score” value is reported as -0.0797.
For TCCGGTCA, the “PBM E-score” value was 0.385.
CGCCGGAA was tested, and the “PBM E-score” value was 0.357.
With CGGTGCTC the “PBM E-score” value was 0.161.
With AAATCGGC the “PBM E-score” value was 0.303.
With GCGCAAAA the “PBM E-score” value was -0.00131.
For TCCCCCGA, the “PBM E-score” value was 0.393.
For CCGCTCAA, the “PBM E-score” value was 0.0207.
CGGTCATA was tested, and the “PBM E-score” value was 0.411.
With CGCGAGCG the “PBM E-score” value was 0.104.
CTCGGCCC was tested, and the “PBM E-score” value was 0.336.
